According to PubChem BioAssay (Tox21):
Activity calls are given as the source filed them. Unless noted, calls come from the whole dose curve; as a rule, active = well fitted curve in the direction sought with a large enough effect in the repeat runs; inconclusive = weak or mixed curves; inactive = no such curve, though single readings can be large; an effect the other way counts as inactive or inconclusive.

How the values were obtained:
[1] = target: Estrogen receptor (Homo sapiens) (UniProt P03372); experiment: qHTS assay to identify small molecule antagonists of the estrogen receptor alpha (ER-alpha) signaling pathway (AID 743069; active = well fitted curve in the direction sought with a large enough effect in the signal ratio in the repeat runs, not every such curve was filed as active; inconclusive = weak or mixed curves, or effect the other way; inactive = no such curve, though single readings can be large or run the other way; the % refers to the signal ratio; note: potency is the fitted concentration of half-maximal effect)
Estrogen receptor (Homo sapiens), sequence (P03372 whole entry, looked up): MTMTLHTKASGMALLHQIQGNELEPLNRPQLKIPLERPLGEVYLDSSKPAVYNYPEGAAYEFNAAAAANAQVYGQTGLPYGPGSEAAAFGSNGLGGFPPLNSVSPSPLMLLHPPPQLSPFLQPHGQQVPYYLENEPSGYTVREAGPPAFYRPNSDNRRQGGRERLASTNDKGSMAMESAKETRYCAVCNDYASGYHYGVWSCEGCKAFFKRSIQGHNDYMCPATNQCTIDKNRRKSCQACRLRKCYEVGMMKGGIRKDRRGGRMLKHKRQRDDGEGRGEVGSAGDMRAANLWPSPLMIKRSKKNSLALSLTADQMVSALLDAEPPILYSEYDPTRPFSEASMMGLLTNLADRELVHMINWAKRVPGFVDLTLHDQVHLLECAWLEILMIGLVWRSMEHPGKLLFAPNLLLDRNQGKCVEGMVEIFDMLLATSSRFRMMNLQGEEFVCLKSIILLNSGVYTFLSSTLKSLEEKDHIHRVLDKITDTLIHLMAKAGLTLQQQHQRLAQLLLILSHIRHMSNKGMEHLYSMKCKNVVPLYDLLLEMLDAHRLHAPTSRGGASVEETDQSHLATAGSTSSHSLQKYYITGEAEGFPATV
Outline: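 Estradiol-stimulated ER-alpha-UAS-bla HEK293 cells, 18 hr compound exposure at 37C. LiveBLAzer B/G substrate, 2 hr RT, fluorescence read.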

[2] = qHTS assay to identify small molecule antagonists of the estrogen receptor alpha (ER-alpha) signaling pathway - cell viability counter screen (AID 743074; calls by dose curve;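 note: HEK293 cells carrying ER-alpha-UAS-bla reporter stimulated with 17beta-estradiol; nearly all actives have a fitted effect of over 45% in size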; note: potency is the fitted concentration of half-maximal effect)
[3] = target: Estrogen receptor (Homo sapiens) (UniProt P03372); experiment: qHTS assay to identify small molecule agonists of the estrogen receptor alpha (ER-alpha) signaling pathway (AID 743075; calls by dose curve;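 note: HEK293 GripTite cells with ER-alpha and UAS-driven beta-lactamase reporter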; note: potency is the fitted concentration of half-maximal effect)
[4] = target: Estrogen receptor (Homo sapiens) (UniProt P03372); experiment: qHTS assay to identify small molecule agonists of the estrogen receptor alpha (ER-alpha) signaling pathway using the BG1 cell line (AID 743079); conditions: BG1Luc4E2 cells, ERE-luciferase agonist, 22 h; activation: at 70.3 µM (top of the series); note: nearly all actives have a fitted effect of over 20% in size; note: potency is the fitted concentration of half-maximal effect
[5] = qHTS assay to identify small molecule antagonists of the estrogen receptor alpha (ER-alpha) signaling pathway using the BG1 cell line (AID 743080; calls by dose curve;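 note: BG1 cells stimulated with 17beta-estradiol alongside compound; nearly all actives have a fitted effect of over 25% in size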; note: potency is the fitted concentration of half-maximal effect)
Outline: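 BG1Luc4E2, endogenous ER-alpha, 4xERE-luc; 5 d charcoal-stripped FBS, phenol red free; 24 h plating; cpd + 17beta-estradiol 21.5 h, 37 C/5% CO2; CellTiter-Fluor viability 30 min, then ONE-Glo luciferase 30 min RT.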

[6] = qHTS assay to identify small molecule antagonists of the estrogen receptor alpha (ER-alpha) signaling pathway using the BG1 cell line - cell viability counter screen (AID 743081);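 note: compound given together with 17beta-estradiol as the ER stimulus; nearly all actives have a fitted effect of over 45% in size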; note: potency is the fitted concentration of half-maximal effect
[7] = target: Aromatase (Homo sapiens) (UniProt P11511); experiment: qHTS assay to identify aromatase inhibitors (AID 743083); note: nearly all actives have a fitted effect of over 55% in size; note: potency is the fitted concentration of half-maximal effect
Aromatase (Homo sapiens), sequence (P11511 whole entry, looked up): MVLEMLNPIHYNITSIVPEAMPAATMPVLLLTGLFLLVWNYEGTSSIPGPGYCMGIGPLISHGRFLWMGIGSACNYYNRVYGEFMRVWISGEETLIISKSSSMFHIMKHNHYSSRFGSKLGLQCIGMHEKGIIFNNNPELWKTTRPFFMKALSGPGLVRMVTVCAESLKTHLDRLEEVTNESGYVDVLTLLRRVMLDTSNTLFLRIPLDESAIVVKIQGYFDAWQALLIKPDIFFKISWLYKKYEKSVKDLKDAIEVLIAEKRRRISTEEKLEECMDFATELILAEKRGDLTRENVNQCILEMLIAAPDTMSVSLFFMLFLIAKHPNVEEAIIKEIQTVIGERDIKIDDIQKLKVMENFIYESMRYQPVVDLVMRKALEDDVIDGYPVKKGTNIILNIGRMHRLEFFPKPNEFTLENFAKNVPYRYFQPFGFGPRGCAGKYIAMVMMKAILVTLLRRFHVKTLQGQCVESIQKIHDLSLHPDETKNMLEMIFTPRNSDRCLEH

[8] = qHTS assay to identify aromatase inhibitors - cell viability counter screen (AID 743084);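 note: cells stimulated with testosterone during compound exposure; nearly all actives have a fitted effect of over 55% in size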; note: potency is the fitted concentration of half-maximal effect
[9] = test system: thyroid hormone receptor (rat, GH3 cells); experiment: qHTS assay to identify small molecule agonists of the thyroid receptor (TR) signaling pathway (AID 743066; calls by dose curve)
% is set by controls: 0 for no effect and ±100 for the full control effect.

CCC(C)Nc1c([N+](=O)[O-])cc(C(C)(C)C)cc1[N+](=O)[O-] (stereo unspecified)
active: Potency [4] 61.1 µM
inactive: Potency [1] | Potency [2] | Potency [3] | Potency [5] | Potency [6] | Potency [7] | Potency [8]

CC(=O)[O][Sn]([c]1ccccc1)([c]1ccccc1)[c]1ccccc1
active: Potency [2] 0.195 µM | Potency [6] 3.86 µM | Potency [8] 0.344 µM

Clc1ccc(C2(Cn3cncn3)OCCO2)c(Cl)c1
inactive: Potency [1] | Potency [2] | Potency [3] | Potency [4] | Potency [5] | Potency [6] | Potency [7] | Potency [8]

CCOP(=O)(Sc1ccccc1)Sc1ccccc1
inactive: Potency [2] | Potency [3] | Potency [6] | Potency [8]

Cc1ccn2nc(S(=O)(=O)Nc3c(F)cccc3F)nc2n1
inactive: Potency [2] | Potency [6] | Potency [7] | Potency [8]

O.O.O.O.O.O.O.O=S(=O)([O-])[O-].[Co+2]
inactive: Potency [6] | Potency [7] | Potency [8]

O=c1[nH]c(Cl)c(Cl)cc1Cl
inactive: Potency [9] | Potency [2] | Potency [6] | Potency [7] | Potency [8]

CCN(CC)Cc1nccn1-c1ccc([N+](=O)[O-])cc1C(=O)c1ccccc1Cl
inactive: Potency [9] | Potency [2] | Potency [8]

C#CCO
inactive: Potency [1] | Potency [2] | Potency [3] | Potency [4] | Potency [5] | Potency [6] | Potency [7] | Potency [8]

CCn1cc[n+](C)c1 (tested in a mixture with another compound)
inactive: Potency [9] | Potency [2] | Potency [6]

CC(=O)[O-].CC(=O)[O-].[Co+2]
inactive: Potency [9] | Potency [2] | Potency [6] | Potency [7] | Potency [8]

O.O.O.O.O.O.O=S(=O)([O-])[O-].[Ni+2]
inactive: Potency [2] | Potency [6] | Potency [7] | Potency [8]

CC(=O)[O-].CC(=O)[O-].O.O.[Zn+2]
inactive: Potency [9] | Potency [6] | Potency [7] | Potency [8]

CC(=O)[O-].CC(=O)[O-].O.O.O.[Pb+2]
inactive: Potency [9] | Potency [2] | Potency [6] | Potency [7] | Potency [8]

Brc1ccc(Oc2ccc(Br)cc2Br)c(Br)c1
inactive: Potency [9] | Potency [2] | Potency [3] | Potency [6] | Potency [7] | Potency [8]
active: Potency [4] 19.4 µM

COc1ccc2c3c1O[C@H]1[C@H](O)CC[C@H]4[C@@H](C2)N(C)CC[C@@]341
inactive: Potency [2] | Potency [6] | Potency [7] | Potency [8]

Cc1ccc2cc3c(ccc4ccccc43)c3c2c1CC3
active: Potency [3] 6.18 µM [activator] | Potency [5] 0.546 µM
inactive: Potency [1] | Potency [2] | Potency [6] | Potency [8]

Cc1c([N+](=O)[O-])cc2c(c1[N+](=O)[O-])C(C)(C)CC2(C)C
active: Potency [3] 21.9 µM [inconclusive] | Potency [5] 15.4 µM | Potency [7] 27.3 µM
inactive: Potency [9] | Potency [2] | Potency [6] | Potency [8]

O=[N+]([O-])[O-].[Tl+]
active: Potency [7] 69.1 µM
inactive: Potency [2] | Potency [6] | Potency [8]

Clc1ccc(C(Cl)(Cl)Cl)cc1Cl
inactive: Potency [1] | Potency [2] | Potency [3] | Potency [4] | Potency [5] | Potency [6] | Potency [7] | Potency [8]

CCOP(=S)(OCC)SC(CCl)N1C(=O)c2ccccc2C1=O (stereo unspecified)
inactive: Potency [9] | Potency [2] | Potency [7] | Potency [8]

CCCN
inactive: Potency [2] | Potency [6] | Potency [7] | Potency [8]

CC[C@H](C)[C@H]1O[C@]2(C=C[C@@H]1C)C[C@@H]1C[C@@H](C/C=C(\C)[C@@H](O[C@H]3C[C@H](OC)[C@@H](O[C@H]4C[C@H](OC)[C@@H](NC)[C@H](C)O4)[C@H](C)O3)[C@@H](C)/C=C/C=C3\CO[C@@H]4[C@H](O)C(C)=C[C@@H](C(=O)O1)[C@]34O)O2
active: Potency [1] 30.9 µM [cytotoxic] | Potency [2] 13.8 µM | Potency [6] 30.6 µM | Potency [7] 4.86 µM | Potency [8] 9.69 µM

CCc1cccc(C)c1N(C(=O)CCl)[C@@H](C)COC
inactive: Potency [2] | Potency [6] | Potency [8]

Clc1cc(Cl)c(-c2cc(Cl)c(Cl)cc2Cl)cc1Cl
inactive: Potency [9] | Potency [2] | Potency [6] | Potency [7] | Potency [8]

CC(=O)O.CC(=O)O.CC(=O)O.CC(=O)O.CC(=O)O.CC(=O)O.CC(=O)O.O.O.[Cr].[Cr].[Cr]
inactive: Potency [9] | Potency [2] | Potency [6] | Potency [7] | Potency [8]

CC(=O)[O-].CC(=O)[O-].CC(=O)[O-].[Sb+3]
inactive: activation [9] 0.26% [at 8.08 µM] | activity, negative = cytotoxicity [2] 16.3% [at 6.72 µM] | activity change, negative = cytotoxicity [6] 10.6% [at 8.47 µM] | activity, negative = inhibition [7] 2.18% [at 8.47 µM] | activity change, negative = cytotoxicity [8] 6.01% [at 8.47 µM]

CC(=O)[O-].CC(=O)[O-].CC(=O)[O-].[Cr+3]
inactive: Potency [9] | Potency [2] | Potency [6]

C[N+]1(C)[C@@H]2CC[C@H]1CC(OC(=O)C(CO)c1ccccc1)C2 (stereo partly specified)
inactive: Potency [9] | Potency [2] | Potency [5] | Potency [6] | Potency [7] | Potency [8]

O=S(=O)(NS(=O)(=O)C(F)(F)F)C(F)(F)F
inactive: Potency [2] | Potency [6] | Potency [8]
